Source: PubChem BioAssay
TDP1 cell noCPT = qHTS for Inhibitors of human tyrosyl-DNA phosphodiesterase 1 (TDP1): qHTS in cells in absence of CPT; DT40 Tdp1-/- hTDP1 cells, no CPT, ATP luminescence, 48 h; Potency, µM (doses to about 46.2 µM), without a hit: at the highest dose activity change, negative = growth inhibition, most hits filed as inhibitors; hit rate 15% among 420,000; AID 686978, 2013; note: potency is the fitted concentration of half-maximal effect; % is set by controls: 0 for no effect and ±100 for the full control effect; nearly all actives have a fitted effect of over 55% in size
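No-CPT arm: Tdp1-/-;hTDP1 DT40 cells (400/well) plus compounds, incubated ≥48 hr at 37 °C. Readout CellTiter-Glo luminescence.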
TGFb inhibitor = blocks TGF-b signaling; HepG2 CAGA-GFP TGF-b/SMAD3 reporter, GFP fluorescence, 18 h; TGF-beta stimulated, 500 pg/mL final; Potency, µM (titrated, usually from 46.1 µM), for the others: at the top dose activity, negative = inhibition, actives largely listed as inhibitors; hit rate 1.2% among 410,000; note: potency is the fitted concentration of half-maximal effect; % is set by controls: 0 for no effect and ±100 for the full control effect; nearly all actives have a fitted effect of over 65% in size
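Read-out: total well GFP (ex488/em500-530) summed from mean per-cell fluorescence. Cells: HEPG2 CAGA-GFP, 1% FBS DMEM, 18 h at 37 degrees C with 500 pg/mL final TGF-beta. Unstimulated wells served as the full-inhibition control; stimulated DMSO wells = 0%.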
TDP1 block = TDP1 (human) enzyme inhibition; recombinant TDP1, AlphaScreen DNA substrate cleavage; hit rate 0.28% among 350,000; Potency, µM (titrated, usually from 130 µM), inactives show top-dose activity change, negative = inhibition, usual class: inhibitors; Q9NUW8; note: potency is the fitted concentration of half-maximal effect; % is set by controls: 0 for no effect and ±100 for the full control effect; nearly all actives have a fitted effect of over 40% in size
Target sequence (Q9NUW8 whole entry, looked up): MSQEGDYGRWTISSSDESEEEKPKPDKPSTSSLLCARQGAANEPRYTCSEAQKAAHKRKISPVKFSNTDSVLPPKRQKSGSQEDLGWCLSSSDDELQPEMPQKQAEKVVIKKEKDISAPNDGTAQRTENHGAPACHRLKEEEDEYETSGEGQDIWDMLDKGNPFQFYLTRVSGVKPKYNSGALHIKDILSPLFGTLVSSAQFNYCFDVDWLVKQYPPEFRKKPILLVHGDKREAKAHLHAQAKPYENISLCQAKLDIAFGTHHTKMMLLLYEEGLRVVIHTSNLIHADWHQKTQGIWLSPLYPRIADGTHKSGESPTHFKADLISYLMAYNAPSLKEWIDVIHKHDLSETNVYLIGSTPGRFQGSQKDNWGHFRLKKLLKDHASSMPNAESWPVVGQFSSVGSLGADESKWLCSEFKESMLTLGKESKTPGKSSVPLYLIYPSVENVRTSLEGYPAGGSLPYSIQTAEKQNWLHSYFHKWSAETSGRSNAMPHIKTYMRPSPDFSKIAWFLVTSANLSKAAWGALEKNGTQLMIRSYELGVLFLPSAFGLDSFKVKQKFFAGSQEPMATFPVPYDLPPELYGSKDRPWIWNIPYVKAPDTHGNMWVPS
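Steps: enzyme plus compound, 15 min RT; add biotin/phosphotyrosine-FITC oligonucleotide (15 nM final), react 5 min; add donor/acceptor beads (10 ug/ml final), 10 min; read AlphaScreen. Tdp1 at 1 nM final.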
DT40 TDP1 CPT = DT40-hTDP1 cell growth loss with CPT; hit rate 12% among 420,000; chicken DT40 Tdp1-/-;hTDP1 cells + 20 nM CPT, ATP luminescence, 48 h; AID 686979; Potency, µM (titrated, usually from 46.2 µM), without a hit: at the top dose activity change, negative = growth inhibition, actives largely listed as inhibitors; note: potency is the fitted concentration of half-maximal effect; % is set by controls: 0 for no effect and ±100 for the full control effect; nearly all actives have a fitted effect of over 55% in size
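Chicken DT40 Tdp1-/- cells complemented with human TDP1, 400 cells/well, exposed to compounds plus 20 nM camptothecin for at least 48 h at 37 C; viability read as ATP content by CellTiter-Glo luminescence.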
HepG2 tox = kills HepG2 cells in TGF-b inhibitor counter-screen. HepG2 CAGA-GFP viability, ATP luminescence, 18 h. Potency, µM (series often up to 46.1 µM), inactives show at the highest dose activity change, negative = cytotoxicity, actives largely listed as cytotoxic. hit rate 0.76% among 410,000. AID 588856; note: potency is the fitted concentration of half-maximal effect
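CellTiter-Glo luminescence gave cytotoxicity after 18 hours at 37 degrees C. The cells were HepG2 CAGA-GFP in 1% FBS DMEM, stimulated with 500 pg/mL TGF-beta after compound addition. %Activity was normalised to no-cell wells (complete cell-killing) and DMSO (no toxicity), and curves were fitted and classified.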
IL-1B inflam inh = blocks inflammasome-driven IL-1 beta release | THP-1 LPS/ATP IL-1B secretion, AlphaLISA, 16 h; stronger effect = lower value | activity change, % at 57.5 µM | hit rate 4.7% among 360,000; in the data active = activity change below about -50%; inconclusive = mostly about -30% to -49%; note: % is set by controls: 0 for no effect and ±100 for the full control effect
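THP-1 cells pretreated 1 hr with compounds (up to 57.5 uM final), then stimulated with LPS (250 ng/mL final) plus ATP (1.25 mM final); secreted IL-1B measured by AlphaLISA after 16 hr, decreased signal indicating inhibition.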
Starred values were filed as active, the others as inactive; ? = inconclusive; · = no result given; [ ] = dose if it differs, or a comment. Most compounds without a hit are left out; they make up all but 18% or so of the library. Unless noted, calls come from the whole dose curve; as a rule, active = well fitted curve in the direction sought with a large enough effect; inconclusive = small, poorly fitted or top-dose-only effect, or another doubt; inactive = no such curve, though single readings can be large; an effect the other way counts as inactive or inconclusive.

SMILES	TDP1 cell noCPT	TGFb inhibitor	TDP1 block	DT40 TDP1 CPT	HepG2 tox	IL-1B inflam inh
COc1ccc(CN2CCN(C(=O)COc3ccccc3)CC2)c(OC)c1	?	-11%	·	-25%	-37%	·
Cc1ccc2c(Cl)cc(Cl)c(OCC(=O)N(C(C)C)C(C)C)c2n1	18µM*	-3%	0%	16µM*	-22%	0
COc1ccc(OCC(=O)N2CCN(Cc3cc(=O)n4nc(-c5ccc(OC)cc5)sc4n3)CC2)cc1	21µM*	-3%	5%	15µM*	-8%	·
CC1(C)CC(=O)C2=C(C1)OC(N)=C([N+](=O)[O-])C2c1ccc(C#N)s1 (stereo unspecified)	?	-8%	-6%	21µM*	9%	?
Cc1ccc2c(c1)C1CN(C)CCC1N2C(=O)c1cccs1 (stereo unspecified)	-1%	6%	2%	19%	13%	-8
c1cc(CNCCc2ccc3c(c2)OCO3)ccn1	-11%	-3%	·	-29%	-1%	-5
COc1ccc(-c2[nH]ncc2CNC(C)Cc2ccsc2)c(F)c1 (stereo unspecified)	?	?	·	?	-67%	-2
CC(=O)OC1(c2ccccc2)CCN(CCc2ccccc2)CC1	22µM*	·	·	?	·	·
O=C1NC[C@H](CCCCN2C[C@H](Cc3ccccc3)N(CC3CCCCC3)C(=O)C2=O)N(CCC2CCCCC2)C1=O	?	·	·	?	·	-8
COC(=O)C1=C(c2ccc(OCc3ccccc3)cc2)C[C@@H]2CC[C@H]1N2C(=O)NCCCc1ccccc1	13µM*	6%	3%	15µM*	-15%	-11
COc1cc2cc(c1Cl)N(C)C(=O)CC(OC(=O)C(C)N(C)C(C)=O)C1(C)OC1C(C)C1CC(O)(NC(=O)O1)C(OC)C=CC=C(C)C2 (stereo unspecified)	0.13µM*	0%	·	0.046µM*	-1%	32
Cc1cccc(-n2c(O)c(/C=C3/C(c4ccccc4)=Nc4ccccc43)c(=O)[nH]c2=O)c1	2.3µM*	?	·	2.9µM*	-58%	74
CCC(C)NC(=O)c1c(N)n(CC2CCCO2)c2nc3ccccc3nc12 (stereo unspecified)	-29%	?	0%	-14%	-16%	-57*
CC(=O)OC12COC1CC(O)C1(C)C(=O)C(O)C3=C(C)C(O)CC(O)(C(OC(=O)c4ccccc4)C21)C3(C)C (stereo unspecified)	1µM*	?	·	1.2µM*	6%	34
N#CC1c2ccccc2-n2nncc2CN1Cc1cc(Cl)cc(Cl)c1 (stereo unspecified)	1.8µM*	?	·	1.6µM*	10µM*	-102*
CN(C)C(=O)Oc1cccc([N+](C)(C)C)c1	3%	7%	4%	10%	7%	?
NCC(=O)c1cccc([N+](=O)[O-])c1	?	?	·	?	1%	·
O=C(COc1ccccc1)N1CCN(CC(O)COc2ccccc2)CC1 (stereo unspecified)	-16%	0%	2%	1%	-7%	6
O=C1NC(=O)C(=Cc2cccs2)C(=O)N1	16µM*	17%	·	18µM*	2%	-18
CN1CCC(N(C)c2nc(-c3ccc([N+](=O)[O-])cc3)nc3ccccc23)CC1	12µM*	?	0%	8.2µM*	-123%	-96*
COC(=O)C1=C(c2ccc(OCc3ccccc3)cc2)C[C@@H]2CC[C@H]1N2C(=O)NCc1ccc(OC)c(OC)c1	23µM*	-14%	2%	18µM*	-39%	12
COc1ccc(CN2CCCC(C(=O)c3cccc(Cl)c3)C2)cc1 (stereo unspecified)	?	-14%	·	?	-32%	-12
CCC1(CC)C(=O)NC(=O)N(C)C1=O	-13%	·	·	12%	·	·
CCC12C=CCN3CCC4(c5ccc(OC)cc5N(C)C4[C@@](O)(C(=O)OC)C1OC(C)=O)C32 (stereo partly specified)	-10%	·	9%[56.1 µM]	-5%	·	·
N#CC(O[C@@H]1OC(COC2OC(CO)C(O)C(O)[C@@H]2O)C(O)C(O)C1O)c1ccccc1 (stereo partly specified)	-1%	·	-5%[56.1 µM]	-5%	·	·
C[C@H]1O[C@@H](OC2CC[C@]3(C=O)[C@H]4CC[C@]5(C)[C@@H](C6=CC(=O)OC6)CC[C@]5(O)[C@@H]4CC[C@]3(O)C2)CC2OC(C)(C)OC21 (stereo partly specified)	1µM*	2µM*	·	1.8µM*	-57%	-93*
C=CCn1c(O)c(C(=O)CCCCCC)c(=O)[nH]c1=O	8.2µM*	24%	3%	12µM*	-12%	33
Cc1ccccc1CN1CCc2nc(N3CCN(c4ccccn4)CC3)ncc2C1	?	-28%	-4%	?	-23%	·
COc1ccc(Nc2nc(N)nc(CSc3nc4ccccc4s3)n2)cc1	16µM*	?	·	15µM*	-37%	·
CCOc1ccc(CN(CCc2ccc3c(c2)OCO3)Cc2cccc(OC)c2)cc1	?	-14%	·	?	-25%	·
